As usually defined, the AC50 is the concentration giving half of the maximal activity seen.

Active and inactive are the calls of the source. How the source made its calls: active means hit-call score of the fitted dose curve at least 0.9, where 1 is the maximum; inactive means score below 0.9.

This experiment can be described thus: CCTE_Mundy_HCI_Cortical_Synap_Neur_Matur_BPCount: CCTE's Synaptogenesis and Neurite Maturation Assay in rat cortical cells for Branch Point Count, Mundy Lab (AID 2284211). How it is done:
CCTE_Mundy_HCI_Cortical_Synap&Neurite_Matur is a multiplexed, cell-based-readout assay that uses rat primary cortical cells with measurements taken at 288.33 hours after chemical dosing in a microplate: 96-well plate.CCTE_Mundy_HCI_Cortical_Synap_Neur_Matur_BPCount is one of eight components of the CCTE_Mundy_HCI_Cortical_Synap&Neurite_Matur assay. It measures synaptogenesis and neurite maturation related to number of branch points using High Content Imaging of fluorescently labelled markers.[…] Using a type of morphology reporter, loss -of-signal activity can be used to understand developmental effects.
Cells are plated onto 96 well plates and allowed 2 hr for attachment to the substrate. At days in vitro (DIV) 5, Cytosine Arabinoside (AraC) is added to arrest glial cell growth. Chemicals are dosed and a media change is performed at DIV 7 of differentiation and is continued through DIV 12 when the experiment is terminated. Cells are fixed with […] and Hoechst Dye. Cells are stained using Millipore Mouse anti-MAP2MAB3418 (1:800) and Millipore Rabbit anti-Synaptophysinsc-1750 (1:250) primary antibodies and Alexa Fluor-488 goat anti-mouse and AlexaFluor-546 goat anti-rabbit secondary antibodies to label neuronal cell nuclei, synapses and neurites. A Cellomics ArrayScan VTi HCS Reader is used for automated image acquisition and analysis of neurite outgrowth.
Consider `Cc1ccc(OP(=O)(Oc2ccc(C)cc2)Oc2ccc(C)cc2)cc1` (tested in a mixture with another compound), for which the call was inactive.
Still for that read-out and setting: for `COP(=O)(OC)SCN1C(=O)c2ccccc2C1=O` the value was “inactive”; for `C=CCN1CC[C@]23c4c5ccc(O)c4O[C@H]2C(=O)CC[C@@]3(O)[C@H]1C5`, “inactive”.
In the case of `CCC[CH2][Sn]([CH2]CCC)([CH2]CCC)[O][Sn]([CH2]CCC)([CH2]CCC)[CH2]CCC`, the AC50 is 0.023 µM (active).
Regarding `CC1(C)[C@H](C=C(Cl)Cl)[C@@H]1C(=O)O[C@@H](C#N)c1cccc(Oc2ccccc2)c1`, the call was inactive.
As for `CC1(C)C(C=C(Cl)Cl)C1C(=O)O[C@H](C#N)c1cccc(Oc2ccccc2)c1` (stereo partly drawn), the AC50 was 12.8 µM (active).
Turning to `C[C@H](N)Cc1ccccc1`, the outcome was inactive.
Consider `CCOP(=O)(OCC)SCSC(C)(C)C`, for which the molecule was classed as inactive.
The same measure, in the same setting: with `CCOP(=O)(Oc1cnc(C(C)(C)C)nc1)OC(C)C` (stereo not drawn) the entry was “inactive”.
As to `CCOP(=O)(OCC)OC(Cl)C(Cl)(Cl)Cl` (stereo not drawn), the AC50 is 79.5 µM (active).
Regarding `C#CCN(C)[C@H](C)Cc1ccccc1`, the molecule was called inactive.
Consider `[Cd+2].[Cl-].[Cl-]`, for which the AC50 is 1.38 µM (active).
Same read-out and setting: for `Cn1nc(C(F)(F)F)c(CS(=O)(=O)C2=NOC(C)(C)C2)c1OC(F)F` the value was 15.1 µM (active).
In the case of `CC1(C)[C@@H](C=C(Cl)Cl)[C@@H]1C(=O)O[C@@H](C#N)c1ccc(F)c(Oc2ccccc2)c1`, the result was inactive.
With `CC1(C)C(C=C(Cl)c2ccc(Cl)cc2)C1C(=O)OC(C#N)c1ccc(F)c(Oc2ccccc2)c1` (stereo not drawn), the AC50 was 50 µM (active).
Still for that read-out and setting: with `CC1(C)[C@H](C=C(Cl)Cl)[C@H]1C(=O)OCc1c(F)c(F)cc(F)c1F` the figure was 9.4 µM (active); with `Brc1ccc(Oc2ccc(Br)cc2Br)c(Br)c1`, 3.98 µM (active).
Still for that read-out and setting: with `C[n+]1ccc(-c2cc[n+](C)cc2)cc1` the figure was 0.947 µM (active).
On the same count and under the same terms, with `CC(=O)[O-].[Tl+]` the figure was 9.92 µM (active).
Consider `CCOP(=O)(OCC)SCSCC`, for which the call was inactive.
For the molecule `O=[As]O`, the AC50 is 5 µM (active).
Consider `CCOP(=S)(OCC)SCS(=O)C(C)(C)C` (stereo not drawn), for which the call was inactive.
On to `CNC(=N[N+](=O)[O-])NCC1CCOC1` (stereo not drawn), for which the call was inactive.
